Inconclusive results are not listed. Calls of active or inactive are those of the source. Rule for the calls: active = hit-call score of the fitted dose curve at least 0.9, where 1 is the maximum; inconclusive = response in the unintended direction; inactive = score below 0.9.

In general, AC50 refers to the concentration giving half of the maximal activity seen.

The target in assay [1] is Neuropeptide Y receptor type 2 (Homo sapiens) (UniProt P49146). The experiment in a line: NVS_GPCR_hNPY2: NovaScreen (NVS) G Protein-Coupled Receptor Assay for human Neuropeptide Receptor Y2 (NPY2) (AID 2283277). The method in brief:
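Chemicals were first tested in duplicate at 25 uM, then actives in singleton concentration series to 50 uM. Tracer binding to SK-N-MC-derived protein measured cell-free after 1 h via filter scintillation; signal loss relative to DMSO.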

In assay [2] the target is human Thromboxane A2 Receptor (TXA2), TBXA2R (gene 6915) (UniProt P21731). The experiment in a line: NVS_GPCR_hTXA2: NovaScreen (NVS) G Protein-Coupled Receptor Assay for human Thromboxane A2 Receptor (TXA2) (AID 2283282).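 Note: actives reduce bound radioligand signal relative to DMSO baseline.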 The method in brief: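 Cell-free radioligand binding with human platelet-derived receptor; 1 h after dosing, filter-based scintillation counting, loss of signal vs DMSO. Primary screen in duplicate at 25 uM.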
human Thromboxane A2 Receptor (TXA2), TBXA2R (gene 6915), sequence (P21731 whole entry, looked up): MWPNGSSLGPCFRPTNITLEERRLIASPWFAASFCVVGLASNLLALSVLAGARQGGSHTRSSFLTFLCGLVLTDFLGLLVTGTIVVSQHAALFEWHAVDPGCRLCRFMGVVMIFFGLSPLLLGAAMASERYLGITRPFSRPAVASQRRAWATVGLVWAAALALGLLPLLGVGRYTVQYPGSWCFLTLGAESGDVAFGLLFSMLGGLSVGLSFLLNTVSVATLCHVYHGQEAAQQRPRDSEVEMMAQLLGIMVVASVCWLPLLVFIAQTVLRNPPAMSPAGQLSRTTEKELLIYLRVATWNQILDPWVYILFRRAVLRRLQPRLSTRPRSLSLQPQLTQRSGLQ

Assay [3] concerns the target human Purinergic Receptor P2Y, P2RY1 (gene 5028) (UniProt P47900). The assay is described as follows: NVS_GPCR_hPY2: NovaScreen (NVS) G Protein-Coupled Receptor Assay for human Purinergic Receptor P2Y (AID 2283281). The method in brief: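 Filtration scintillation readout of radioligand displacement on U937 extract, measured 1 h post-dosing. Single 25 uM duplicate screen, then singleton concentration series to 50 uM for chemicals passing threshold; DMSO as baseline.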

The target of assay [4] is human Neurokinin, NK2 Receptor, TACR2 (gene 6865) (UniProt P21452). The experiment in a line: NVS_GPCR_hNK2: NovaScreen (NVS) G Protein-Coupled Receptor Assay for human Neurokinin, NK2 Receptor (AID 2283278).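 Note: actives reduce bound radioligand signal relative to DMSO baseline.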 Summed up: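 Radioligand binding on membranes from CHO cells expressing receptor, filter-based scintillation read 4 h after dosing. Initial duplicate screen at 25 uM, actives in concentration series; loss of signal versus DMSO.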
human Neurokinin, NK2 Receptor, TACR2 (gene 6865), sequence (P21452 whole entry, looked up): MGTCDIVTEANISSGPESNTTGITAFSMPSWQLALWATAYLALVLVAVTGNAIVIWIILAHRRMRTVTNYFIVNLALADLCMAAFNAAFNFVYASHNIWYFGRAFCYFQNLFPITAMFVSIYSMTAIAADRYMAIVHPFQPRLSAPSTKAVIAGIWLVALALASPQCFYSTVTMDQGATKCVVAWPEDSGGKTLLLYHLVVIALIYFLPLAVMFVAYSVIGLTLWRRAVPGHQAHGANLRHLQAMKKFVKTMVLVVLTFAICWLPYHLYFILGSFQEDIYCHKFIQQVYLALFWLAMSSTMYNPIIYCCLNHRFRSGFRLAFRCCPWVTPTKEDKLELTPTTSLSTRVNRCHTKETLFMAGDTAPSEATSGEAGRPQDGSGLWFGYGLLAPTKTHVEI

For assay [5], the target named is human Vasopressin 1A Receptor (V1A), AVPR1A (gene 552) (UniProt P37288). The experiment in a line: NVS_GPCR_hV1A: NovaScreen (NVS) G Protein-Coupled Receptor Assay for human Vasopressin 1A Receptor (V1A) (AID 2283284). The method in brief: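 Single-concentration duplicate screen at 25 uM, with concentration-response follow-up (top 50 uM) for actives. The assay measured displacement of a radioligand from human platelet-derived receptor after 1.5 h, detected by filtration and scintillation counting.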
human Vasopressin 1A Receptor (V1A), AVPR1A (gene 552), sequence (P37288 whole entry, looked up): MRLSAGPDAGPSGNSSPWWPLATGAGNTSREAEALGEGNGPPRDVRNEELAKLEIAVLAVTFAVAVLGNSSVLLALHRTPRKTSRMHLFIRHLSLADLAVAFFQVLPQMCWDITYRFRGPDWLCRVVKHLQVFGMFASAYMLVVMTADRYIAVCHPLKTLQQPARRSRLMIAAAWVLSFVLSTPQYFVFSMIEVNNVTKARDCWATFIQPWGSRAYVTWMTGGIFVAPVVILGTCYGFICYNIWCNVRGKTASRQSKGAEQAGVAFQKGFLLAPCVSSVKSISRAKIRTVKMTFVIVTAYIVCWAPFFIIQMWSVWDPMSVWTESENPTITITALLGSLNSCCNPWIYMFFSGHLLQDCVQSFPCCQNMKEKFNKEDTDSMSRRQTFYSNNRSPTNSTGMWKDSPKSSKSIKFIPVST

Assay [6] addresses human Neurotensin Receptor (NTS), NTSR1 (gene 4923) (UniProt P30989). The experiment in a line: NVS_GPCR_hNTS: NovaScreen (NVS) G Protein-Coupled Receptor Assay for human Neurotensin Receptor (NTS) (AID 2283279). The method in brief:
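Compounds competed with a radiolabelled ligand for binding to CHO-derived human neurotensin receptor; bound signal counted after filtration, 1 h. Screened first at a single concentration of 25 uM in duplicate, then concentration series to 50 uM maximum for actives.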

Assay [7] addresses mouse Cholecystokinin, CCK1 Receptor (CCKA), Cckar (gene 12425) (UniProt O08786). The experiment in a line: NVS_GPCR_mCCKAPeripheral: NovaScreen (NVS) G Protein-Coupled Receptor Assay for mouse Cholecystokinin, CCK1 Receptor (CCKA) (AID 2283285). Summed up: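 Chemicals were first screened in duplicate at 25 uM, with those meeting threshold (e.g., 30% inhibition) retested in singleton concentration series to 50 uM maximum. Binding of radioligand to mouse pancreatic membranes was read after 2 h by filtration and scintillation counting.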

The target of assay [8] is Muscarinic acetylcholine receptor M2 (Homo sapiens) (UniProt P08172). The experiment in a line: NVS_GPCR_hM2: NovaScreen (NVS) G Protein-Coupled Receptor Assay for human Muscarinic, M2 Receptor (AID 2283273). Summed up:
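Filter-based radiodetection read bound radioligand 1 h after dosing CHO-derived membrane protein. Single-concentration duplicates (25 uM) first, then concentration-response for actives; signal loss versus DMSO scored.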

For assay [9], the target named is human Muscarinic, M4 Receptor, CHRM4 (gene 1132) (UniProt P08173). The experiment in a line: NVS_GPCR_hM4: NovaScreen (NVS) G Protein-Coupled Receptor Assay for human Muscarinic, M4 Receptor (AID 2283274). Summed up:
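Filter-based scintillation counting of radioligand bound to CHO-expressed human M4 preparations after 1 h; loss of signal fitted versus DMSO. Initial duplicate testing at 25 uM, concentration-response follow-up for actives.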

In assay [10] the target is D(1A) dopamine receptor (Homo sapiens) (UniProt P21728). The experiment in a line: NVS_GPCR_hDRD1: NovaScreen (NVS) G Protein-Coupled Receptor Assay for human Dopamine Receptor D1 (DRD1) (AID 2283269). Summed up:
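Radioligand displacement binding on membranes/protein extracted from HEK293 expressing human D1, cell-free; read 1 h after dosing by filter-based scintillation counting. Primary screen in duplicate at 25 uM, actives followed up in concentration series; signal loss versus DMSO baseline.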

The target in assay [11] is human Opioid Receptor Delta 1 (Opiate D1), OPRD1 (gene 4985) (UniProt P41143). The assay is described as follows: NVS_GPCR_hOpiate_D1: NovaScreen (NVS) G Protein-Coupled Receptor Assay for human Opioid Receptor Delta 1 (Opiate D1) (AID 2283280). Summed up: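 Membrane preparations from CHO cells bearing the human receptor were incubated 1 h with test chemical, and bound radioligand was counted after filtration. Actives from 25 uM duplicate screening were retested in concentration-response.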
human Opioid Receptor Delta 1 (Opiate D1), OPRD1 (gene 4985), sequence (P41143 whole entry, looked up): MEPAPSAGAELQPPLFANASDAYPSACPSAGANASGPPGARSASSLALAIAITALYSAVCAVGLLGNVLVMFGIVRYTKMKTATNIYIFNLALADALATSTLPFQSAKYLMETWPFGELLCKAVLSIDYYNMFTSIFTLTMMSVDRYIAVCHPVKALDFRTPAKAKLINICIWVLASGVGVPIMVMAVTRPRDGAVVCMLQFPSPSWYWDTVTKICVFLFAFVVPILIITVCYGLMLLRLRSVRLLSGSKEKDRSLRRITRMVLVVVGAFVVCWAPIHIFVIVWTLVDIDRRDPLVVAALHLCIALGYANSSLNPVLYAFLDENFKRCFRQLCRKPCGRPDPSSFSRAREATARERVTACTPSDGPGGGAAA

Assay [12] deals with human Dopamine Receptor D2 (DRD2), DRD2 (gene 1813) (UniProt P14416). The experiment in a line: NVS_GPCR_hDRD2s: NovaScreen (NVS) G Protein-Coupled Receptor Assay for human Dopamine Receptor D2 (DRD2) (AID 2283266). Summed up: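 Test compound (25 uM, duplicate in the primary screen; concentration series at follow-up) competed with radioligand for human DRD2 in CHO-derived membrane protein. Filter-based scintillation counting was done 1.5 hours after dosing, with loss of signal analysed against DMSO.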
human Dopamine Receptor D2 (DRD2), DRD2 (gene 1813), sequence (P14416 whole entry, looked up): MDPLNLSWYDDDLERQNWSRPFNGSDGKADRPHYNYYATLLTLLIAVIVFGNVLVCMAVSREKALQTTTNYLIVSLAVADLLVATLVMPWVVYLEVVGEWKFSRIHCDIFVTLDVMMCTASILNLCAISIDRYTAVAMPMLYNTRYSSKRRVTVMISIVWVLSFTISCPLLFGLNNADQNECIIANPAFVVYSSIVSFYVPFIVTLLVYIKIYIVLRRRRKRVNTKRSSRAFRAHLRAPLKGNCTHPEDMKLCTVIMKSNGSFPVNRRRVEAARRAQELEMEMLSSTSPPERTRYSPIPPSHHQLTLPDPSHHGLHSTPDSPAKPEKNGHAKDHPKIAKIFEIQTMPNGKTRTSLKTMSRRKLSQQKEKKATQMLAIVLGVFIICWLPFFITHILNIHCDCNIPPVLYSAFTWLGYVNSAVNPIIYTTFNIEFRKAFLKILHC

In assay [13] the target is human Endothelin Receptor Type B (ETB), EDNRB (gene 1910) (UniProt P24530). The assay is described as follows: NVS_GPCR_hETB: NovaScreen (NVS) G Protein-Coupled Receptor Assay for human Endothelin Receptor Type B (ETB) (AID 2283267). The method in brief:
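Filter-based scintillation readout of radioligand displacement, 4 h, using membranes from human astrocytoma cells. Actives from a 25 uM duplicate screen were retested in concentration-response (top 50 uM) relative to DMSO baseline.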

In assay [14] the target is Muscarinic acetylcholine receptor M1 (Homo sapiens) (UniProt P11229). The assay is described as follows: NVS_GPCR_hM1: NovaScreen (NVS) G Protein-Coupled Receptor Assay for human Muscarinic, M1 Receptor (AID 2283270). The method in brief:
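Actives from a duplicate 25 uM single-point screen were retested in concentration series. Binding measured as displacement of a radioligand from CHO-derived receptor preparation, 1 h incubation, filtration and scintillation counting, analysed as signal loss against DMSO.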

The target of assay [15] is Muscarinic acetylcholine receptor M5 (Homo sapiens) (UniProt P08912). The experiment in a line: NVS_GPCR_hM5: NovaScreen (NVS) G Protein-Coupled Receptor Assay for human Muscarinic, M5 Receptor (AID 2283275). The method in brief: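 Chemicals passing a primary duplicate screen at 25 uM were run as singleton concentration series, maximum 50 uM. Displacement of a specific radioligand from CHO-extracted receptor was read by filter scintillation after 1 h, relative to DMSO.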

Assay [16] addresses human Orphanin, Opioid Related Nociceptin Receptor 1 (ORL1), OPRL1 (gene 4987) (UniProt P41146). The experiment in a line: NVS_GPCR_hORL1: NovaScreen (NVS) G Protein-Coupled Receptor Assay for human Orphanin, Opioid Related Nociceptin Receptor 1 (ORL1) (AID 2283283). The method in brief: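 Cell-free binding using HEK293-derived receptor protein: radioligand displacement measured by filter scintillation 1 hour after dosing. Primary testing at 25 uM in duplicate, followed by singleton concentration series up to 50 uM; DMSO served as negative control.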

Muscarinic acetylcholine receptor M2 (Homo sapiens), sequence (P08172 whole entry, looked up): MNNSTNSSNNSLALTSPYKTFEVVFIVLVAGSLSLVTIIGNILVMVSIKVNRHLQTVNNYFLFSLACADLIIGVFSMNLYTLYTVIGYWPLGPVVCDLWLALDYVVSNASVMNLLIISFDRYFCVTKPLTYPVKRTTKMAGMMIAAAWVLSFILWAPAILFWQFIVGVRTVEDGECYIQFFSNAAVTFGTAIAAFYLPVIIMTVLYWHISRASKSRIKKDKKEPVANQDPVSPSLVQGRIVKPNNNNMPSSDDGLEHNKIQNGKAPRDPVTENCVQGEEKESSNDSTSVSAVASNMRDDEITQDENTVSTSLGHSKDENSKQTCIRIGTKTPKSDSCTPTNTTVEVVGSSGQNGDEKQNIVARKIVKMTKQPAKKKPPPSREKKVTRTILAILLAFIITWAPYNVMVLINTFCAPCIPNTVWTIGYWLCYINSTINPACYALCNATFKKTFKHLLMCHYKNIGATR
human Purinergic Receptor P2Y, P2RY1 (gene 5028), sequence (P47900 whole entry, looked up): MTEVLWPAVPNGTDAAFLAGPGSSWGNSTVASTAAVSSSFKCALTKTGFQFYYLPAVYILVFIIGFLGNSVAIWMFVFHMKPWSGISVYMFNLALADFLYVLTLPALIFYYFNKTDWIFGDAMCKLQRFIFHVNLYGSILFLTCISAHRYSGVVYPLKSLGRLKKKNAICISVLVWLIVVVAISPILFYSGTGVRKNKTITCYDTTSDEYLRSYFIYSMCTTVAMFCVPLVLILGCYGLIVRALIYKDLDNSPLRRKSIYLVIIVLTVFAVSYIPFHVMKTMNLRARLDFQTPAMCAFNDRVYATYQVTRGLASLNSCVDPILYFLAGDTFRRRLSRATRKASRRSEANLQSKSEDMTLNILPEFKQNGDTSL
human Muscarinic, M4 Receptor, CHRM4 (gene 1132), sequence (P08173 whole entry, looked up): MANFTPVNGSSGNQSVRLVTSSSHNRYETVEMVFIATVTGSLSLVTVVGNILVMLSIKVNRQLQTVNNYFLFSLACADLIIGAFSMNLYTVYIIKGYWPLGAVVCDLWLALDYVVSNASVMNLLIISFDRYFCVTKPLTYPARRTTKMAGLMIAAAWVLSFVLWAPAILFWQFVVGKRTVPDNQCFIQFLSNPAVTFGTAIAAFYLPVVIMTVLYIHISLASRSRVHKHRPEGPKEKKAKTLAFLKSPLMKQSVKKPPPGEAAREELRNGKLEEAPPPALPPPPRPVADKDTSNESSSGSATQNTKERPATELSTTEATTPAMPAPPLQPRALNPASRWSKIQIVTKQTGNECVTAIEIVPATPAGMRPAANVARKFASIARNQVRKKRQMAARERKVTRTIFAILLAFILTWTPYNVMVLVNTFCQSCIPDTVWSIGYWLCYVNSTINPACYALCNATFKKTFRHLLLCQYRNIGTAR
D(1A) dopamine receptor (Homo sapiens), sequence (P21728 whole entry, looked up): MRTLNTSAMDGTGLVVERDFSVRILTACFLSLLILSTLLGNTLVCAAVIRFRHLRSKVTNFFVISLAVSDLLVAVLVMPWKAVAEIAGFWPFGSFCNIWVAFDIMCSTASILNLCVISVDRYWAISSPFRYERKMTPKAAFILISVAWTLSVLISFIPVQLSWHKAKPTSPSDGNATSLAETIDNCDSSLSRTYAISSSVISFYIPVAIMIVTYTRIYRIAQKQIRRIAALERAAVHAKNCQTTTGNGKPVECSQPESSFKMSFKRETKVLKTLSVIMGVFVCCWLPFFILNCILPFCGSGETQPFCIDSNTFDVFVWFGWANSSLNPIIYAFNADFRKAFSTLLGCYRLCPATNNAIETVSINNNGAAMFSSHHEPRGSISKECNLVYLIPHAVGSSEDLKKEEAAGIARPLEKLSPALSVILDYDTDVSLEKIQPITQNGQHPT
human Orphanin, Opioid Related Nociceptin Receptor 1 (ORL1), OPRL1 (gene 4987), sequence (P41146 whole entry, looked up): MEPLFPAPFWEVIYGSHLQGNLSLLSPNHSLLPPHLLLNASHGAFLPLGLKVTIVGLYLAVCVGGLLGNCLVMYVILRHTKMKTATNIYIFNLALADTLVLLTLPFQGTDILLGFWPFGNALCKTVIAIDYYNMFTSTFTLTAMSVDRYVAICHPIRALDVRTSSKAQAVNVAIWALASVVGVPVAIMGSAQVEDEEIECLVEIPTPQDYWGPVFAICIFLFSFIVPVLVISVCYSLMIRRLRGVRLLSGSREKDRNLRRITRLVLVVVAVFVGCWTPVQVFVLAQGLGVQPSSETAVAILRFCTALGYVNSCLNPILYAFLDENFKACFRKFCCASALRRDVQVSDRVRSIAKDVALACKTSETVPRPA
mouse Cholecystokinin, CCK1 Receptor (CCKA), Cckar (gene 12425), sequence (O08786 whole entry, looked up): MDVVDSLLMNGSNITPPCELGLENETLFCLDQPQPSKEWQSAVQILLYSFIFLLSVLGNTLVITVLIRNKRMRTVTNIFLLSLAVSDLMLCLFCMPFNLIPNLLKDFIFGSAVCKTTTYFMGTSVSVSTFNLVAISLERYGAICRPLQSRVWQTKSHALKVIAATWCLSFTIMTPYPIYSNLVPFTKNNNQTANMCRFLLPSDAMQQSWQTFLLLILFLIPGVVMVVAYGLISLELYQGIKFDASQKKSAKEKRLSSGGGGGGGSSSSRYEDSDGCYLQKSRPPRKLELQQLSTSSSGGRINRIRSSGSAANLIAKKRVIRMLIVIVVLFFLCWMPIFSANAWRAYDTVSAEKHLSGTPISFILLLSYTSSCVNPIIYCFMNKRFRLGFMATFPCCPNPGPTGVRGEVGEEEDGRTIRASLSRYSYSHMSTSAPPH
Neuropeptide Y receptor type 2 (Homo sapiens), sequence (P49146 whole entry, looked up): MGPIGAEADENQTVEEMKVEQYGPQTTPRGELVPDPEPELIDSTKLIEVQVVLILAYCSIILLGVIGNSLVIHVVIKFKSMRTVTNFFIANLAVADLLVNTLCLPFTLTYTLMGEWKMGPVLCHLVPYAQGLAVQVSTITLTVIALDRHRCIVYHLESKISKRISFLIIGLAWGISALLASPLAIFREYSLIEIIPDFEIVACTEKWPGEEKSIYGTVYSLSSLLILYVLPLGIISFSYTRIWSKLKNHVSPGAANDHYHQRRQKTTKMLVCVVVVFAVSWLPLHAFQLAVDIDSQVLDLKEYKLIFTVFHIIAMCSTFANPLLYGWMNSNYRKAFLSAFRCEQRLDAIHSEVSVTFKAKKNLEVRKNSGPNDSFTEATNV

Take `O=S(=O)(O)C(F)(F)C(F)(F)C(F)(F)C(F)(F)C(F)(F)C(F)(F)F`: in assay [1], the call was inactive. The AC50 in [2] was 14.5 µM (active).
`CC(C)(O)C(=O)Nc1ccc([N+](=O)[O-])c(C(F)(F)F)c1`: the call in [3] was inactive.
In the case of `Oc1c(Cl)c(Cl)c(Cl)c(Cl)c1Cl`, the compound was called inactive in assay [4], in [3] and in assay [5].
For `Cc1cc2c3c(c1)C(c1ccccc1)=N[C@@H](NC(=O)c1ccncc1)C(=O)N3CC2`, the result in assay [4], in assay [6] and in assay [2] was inactive. In addition, the AC50 in assay [7] is 19.9 µM (active).
With `N#Cc1ccc(N(CC(N)=O)CC(F)(F)F)cc1C(F)(F)F`, in assay [5], the outcome was inactive.
For the compound `Cc1ccc(O)c(C)c1`, in assay [5], the AC50 is 0.12 µM (active).
`O=C(N[C@H]1CN2CCC1CC2)c1cc2ccoc2cn1`: in [8], the AC50 was 25 µM (active).
Turning to `CCC(=O)O[C@H]1CC[C@H]2[C@@H]3CCC4=CC(=O)CC[C@]4(C)[C@H]3CC[C@]12C`, the outcome in assay [8] was inactive. The concentration at half-maximal activity (AC50) in assay [9] is 2.04 µM (active).
For the compound `O=C(O)C(F)(F)C(F)(F)C(F)(F)C(F)(F)C(F)(F)C(F)(F)C(F)(F)C(F)(F)F`, in assay [2], the half-maximal activity concentration (AC50) was 6.2 µM (active).
Regarding `CCCCCCCCCc1ccc(O)cc1`, the outcome in assay [3] was inactive.
In the case of `CCC(C)(CC)c1cc(NC(=O)c2c(OC)cccc2OC)on1`, in assay [2], the AC50 is 1.03 µM (active).
With `O=C(O)C(F)(F)C(F)(F)C(F)(F)C(F)(F)C(F)(F)C(F)(F)C(F)(F)C(F)(F)C(F)(F)F`, the values for the AC50 in assay [10], in assay [11] and in assay [2] were 16.8 µM (active), 16.4 µM (active) and 25 µM (active), respectively. The compound was called inactive in assay [3].
For the compound `Oc1ccc(C(c2ccc(O)cc2)(C(F)(F)F)C(F)(F)F)cc1`, the AC50 was 9.39 µM (active) in [12]; 2.86 µM (active) in [10]; 37 µM (active) in [14]; 32.5 µM (active) in assay [9]; 18.4 µM (active) in assay [15]; 11.4 µM (active) in assay [11]. Further, in assay [16], the AC50 is 25 µM (active). The compound was called inactive in [13] and in [8].
On to `O=C(NC(=O)c1c(F)cccc1F)Nc1cc(Cl)c(OC(F)(F)C(F)F)c(Cl)c1`, for which the result in assay [2] was inactive.
As to `COc1ccc(O)c(C(C)(C)C)c1`, the AC50 in [12] was 25 µM (active).
In the case of `C[C@]12CCC(=O)C=C1CC[C@@H]1[C@@H]2CC[C@@]2(C)[C@H]1CC[C@]2(C)O`, the result in assay [11] was inactive.

The record behind these values is PubChem BioAssay (EPA / NIEHS).
